# Pol iota inh: DNA polymerase iota (human) inhibition; Q9UNA4; Pol iota fluorescent replication assay, 10 min; Potency, µM (titrated, usually from 115 µM), without a hit: at the top dose activity, negative = inhibition, usual class: inhibitors; 1% of 390,000 active; AID 588590
# Target sequence (Q9UNA4 whole entry, looked up): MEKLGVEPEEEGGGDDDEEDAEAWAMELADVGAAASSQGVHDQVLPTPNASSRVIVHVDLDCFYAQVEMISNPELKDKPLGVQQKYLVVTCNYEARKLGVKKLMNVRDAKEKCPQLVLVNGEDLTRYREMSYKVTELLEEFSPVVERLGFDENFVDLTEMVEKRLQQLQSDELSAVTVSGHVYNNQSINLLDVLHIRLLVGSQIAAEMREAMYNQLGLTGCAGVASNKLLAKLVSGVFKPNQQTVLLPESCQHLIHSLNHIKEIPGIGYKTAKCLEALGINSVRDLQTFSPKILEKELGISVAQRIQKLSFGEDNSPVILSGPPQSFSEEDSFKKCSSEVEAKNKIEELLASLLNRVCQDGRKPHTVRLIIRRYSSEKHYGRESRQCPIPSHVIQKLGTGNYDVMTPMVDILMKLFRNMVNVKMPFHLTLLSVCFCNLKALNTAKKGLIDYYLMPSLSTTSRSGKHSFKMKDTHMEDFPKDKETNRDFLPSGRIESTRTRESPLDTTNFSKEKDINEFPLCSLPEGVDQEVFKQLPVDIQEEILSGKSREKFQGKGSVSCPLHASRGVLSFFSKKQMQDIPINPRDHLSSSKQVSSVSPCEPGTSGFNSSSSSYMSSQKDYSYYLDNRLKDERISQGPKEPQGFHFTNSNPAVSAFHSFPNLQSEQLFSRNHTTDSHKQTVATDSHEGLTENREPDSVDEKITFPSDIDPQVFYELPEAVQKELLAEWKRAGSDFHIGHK
#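 Pol iota at 10 nM preincubated 15 min with compounds at room temperature; reaction started with fluorescent substrate, 50 nM final. Fluorescence read kinetically at 0 and 10 min; buffer-only wells as negative control.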
# POLB inh: blocks human DNA polymerase beta activity. Potency, µM (doses to about 114 µM), for inactives: at the top dose activity change, negative = inhibition, usual class: inhibitors. P06746. AID 485314. 1.3% of 340,000 active. Pol beta primer extension/strand displacement, fluorescence kinetic; further: on the % scale 0 is the no-effect control and ±100 the full control effect
#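 Enzyme-only controls used 10 nM Pol beta; buffer lacking enzyme served as negative control. Compound preincubated 15 min, then 50 nM substrate added; 0 and 10 min reads at room temperature.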
# POLH inh: inhibitors of human DNA polymerase eta. Q9Y253. recombinant Pol eta, fluorescent DNA replication assay. Potency, µM (doses to about 114 µM), without a hit: top-dose activity change, negative = inhibition, hits mostly inhibitors. 1.2% of 390,000 active. AID 588591; further: on the % scale 0 is the no-effect control and ±100 the full control effect
#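 Pol eta at 10 nM preincubated with compounds 15 min at room temperature; reaction started with fluorescent substrate (50 nM final) and read kinetically at 0 and 10 min.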
# POLK inh: DNA polymerase kappa (human) inhibition. AID 588579. purified Pol kappa, fluorescent DNA synthesis assay, 10 min. Potency, µM (top dose mostly 107 µM), for the others: top-dose activity, negative = inhibition, actives largely listed as inhibitors. 0.53% of 400,000 active. Q9UBT6; further: on the % scale 0 is the no-effect control and ±100 the full control effect
#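 10 nM Pol kappa preincubated 15 min at room temperature with compounds, then reaction started with substrate at 50 nM final. Fluorescence read kinetically at 0 and 10 min; buffer-only wells served as negative control.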
# WRN inhibitor: blocks human WRN helicase; Q14191; WRN helicase unwinding, fluorescent forked duplex, kinetic; Potency, µM (top dose mostly 114 µM), inactives show at the highest dose activity change, negative = inhibition, actives largely listed as inhibitors; 0.46% of 360,000 active; AID 651768; further: on the % scale 0 is the no-effect control and ±100 the full control effect; nearly all actives have a fitted effect of over 55% in size
#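 WRN at 20 nM final preincubated with compound 15 min at room temperature; reaction started with 100 nM fluorophore/quencher forked duplex oligonucleotide and 2 mM ATP final. Unwinding followed kinetically by red fluorescence (ex 525, em 598 nm).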
# * hit, by the source's call; u = inconclusive; x = no result shown; [ ] = another dose, or the depositor's remark. The list is not random: actives were taken first. Their share in the collection is about 2.3%. The call rests on the fitted dose curve; in most records, active means well fitted curve in the direction sought with a large enough effect; inconclusive means small, poorly fitted or top-dose-only effect, or another doubt; inactive means no such curve, though single readings can be large; an effect the other way counts as inactive or inconclusive. Potency means the concentration at half of the fitted maximal effect.
SMILES,Pol iota inh,POLB inh,POLH inh,POLK inh,WRN inhibitor
O=C(NNC(=O)c1ccc(NC(=O)c2ccccc2)cc1)Nc1ccccc1,40µM*,11µM*,u,u,-31%
[N-]=[N+]=NCCN1CCN(CCc2ccccc2)CCC1=O,50%,17%,-20%,2%,-2%
CCOc1ccc(S(=O)(=O)N2CCN(c3nc(-c4ccccc4)nc4ccccc34)CC2)cc1OCC,-6%,x,x,9%,x
C=CCOc1c(Cl)cc(CNc2ccc(N(C)C)cc2)cc1OC,8.9µM*,-24%,-6%,-20%,-9%
N.N.O=C(O)C1(C(=O)O)CCC1.[Pt],-7%[58.9 µM],8%[57.1 µM],-3%[57.1 µM],22µM*,x
O=C(COC(=O)c1ccc(S(=O)(=O)N2CCCC2)cc1)NCc1ccco1,50µM*,u,u,u,-5%[11.6 µM]
CC1(C)CC(=O)C(C(c2ccc(F)cc2)C2C(=O)CC(C)(C)CC2=O)C(=O)C1,-5%,35%,-13%,-1%,-6%
Cc1cn(C)c(CC(=O)N2CCN(c3ccc(F)cc3)CC2)c1C(=O)O,-9%,1%,-16%,2%[60.1 µM],x
CCC(=O)Nc1ccc(NC(=S)NC(=O)/C=C/c2ccco2)cc1,u,-27%,u,-24%,-11%
CCCCCCC[n+]1ccc(C)c2ccccc21,22%,x,x,-5%,x
COC(=O)c1cc(C(=O)c2cc(F)ccc2O)cn2c(=O)c3c(C)c(C)sc3nc12,u,32µM*,-15%,-21%,-16%
Cc1ccccc1NC(=O)Cn1c(=O)n(CCC(=O)NCc2ccc3c(c2)OCO3)c(=O)c2sccc21,6%,50µM*,-16%,-17%,x
CCOC(=O)C1CCN(Cc2cc(=O)n3c(-c4ccccc4)csc3n2)CC1,u,-9%,9%,-22%,2%
Cc1c(C)c2c(c(C)c1O)CCC(C)(COc1ccc(Cc3sc(=O)[nH]c3O)cc1)O2 (stereo unspecified),x,x,x,-15%[60.1 µM],x
O=C(Nc1ccccc1Cl)c1c(F)c(F)c(F)c(F)c1F,17%,x,-8%,-14%,-33%
Cc1ccc(-c2cc(C(=O)Nc3nccs3)c3ccccc3n2)o1,u,25µM*,u,-6%,-30%
Cc1ccc(O)c(/C=N/NC(=O)Cc2ccc(Cl)cc2)c1,-6%,25µM*,6%,-8%,-13%
CC(C)(C)CC(C)(C)N=C1Nc2ccc(Cl)cc2N[C@]12C[C@H]1CCCC(=O)N3CC[C@@H](C2)[C@@H]13,14%,x,x,-17%,x
Cc1ccc(C(=O)Nc2c(C(=O)NCc3ccc(Cl)cc3)sc3nc(C)cc(C)c23)cc1,12%,1%,x,-1%,x
Cc1sc2ncnc(NCc3ccco3)c2c1C,u,45µM*,u,-28%,-25%[57.1 µM]
Cc1nc(SCC(=O)NCc2ccco2)nc(C)c1C,3%,-11%,-15%,-1%,7%
O=S(=O)(c1ccc(Cl)cc1)c1nc(-c2ccco2)oc1SCc1ccccc1F,-26%,-20%,-13%,-10%,x
CCOC(=O)c1cc2c(=O)c3cc(C)ccc3oc2nc1C,-13%,-2%,-4%,-20%,56µM*
O=C(O)c1cccc(CN2C(=O)S/C(=C/c3cccc([N+](=O)[O-])c3)C2=O)c1,u,-9%,79µM*,-4%,-6%[11.6 µM]
Cc1cc(C)cc(NC(=O)Cn2nnc(C(=O)NCc3ccccc3Cl)c2N)c1,u,16%,-9%,11%,-22%
O=[N+]([O-])c1cc(C(F)(F)F)cc([N+](=O)[O-])c1Sc1n[nH]c(C(F)(F)F)n1,25µM*,26%,-15%,3%,u
C=CCN1C(=O)/C(=N/n2cnnc2)c2ccccc21,32µM*,3%,-13%,-5%,-13%
